TRPM1 prom inh = reduces MITF-dependent TRPM1 promoter luciferase signal | inhibition, % at 12.5 µM | 330,000 tested, 0.83% active | SK-MEL-5 TRPM1 promoter luciferase, 24 h;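 active means mean inhibition across replicates of 60% or more, whatever share of single replicates reaches that level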
Peg3 prom inh-1 = Peg3 promoter activity inhibition; HeLa PEG-Prom luciferase reporter, luminescence, overnight; inhibition, % at 20 µM; 360,000 tested, 1.7% active;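 active means inhibition of at least 50% at 20 µM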
KKLEB cytotox = counter-screen for CF NF-kB inhibitors: cytotoxicity. KKLEB CF airway cells viability, ATPlite luminescence, overnight; stronger effect = lower value; cells stimulated with P. aeruginosa culture filtrate. 360,000 tested, 0.36% active. activity change (cytotoxicity), % at 5 µM. AID 602141;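 active means corrected activity change at or below -50% at 5 µM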
Shn3 3UTR inh = reduces Shn3 3'UTR luciferase signal in osteoblasts; 360,000 tested, 0.52% active; inhibition, % at 12.5 µM; AID 588674; Clone20 osteoblast Shn3 3'UTR firefly luciferase, 24 h;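 active means mean inhibition of at least 75% with every replicate also reaching 75%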
CF NFkB block = inhibitors of cystic fibrosis induced NF-kB; KKLEB NF-kB-GFP reporter, PAF-induced, GFP fluorescence overnight; inhibition, % at 5 µM; 360,000 tested, 0.86% active; AID 588850;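 active means at least 50% inhibition at 5 µM, scaled per plate between neutral and stimulator controls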;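 further: PAF is a Pseudomonas aeruginosa culture filtrate used as stimulus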
LMP1 NFkB inh = inhibitors of Epstein-Barr LMP1-induced NF-kappaB reporter | LMP1-induced NF-kappaB luciferase reporter cells, luminescence | AID 504558 | 350,000 tested, 0.69% active | inhibition, % at 12.5 µM; in the data active means inhibition above about 41%
Peg3 prom inh-2 = confirmation of Peg3 promoter inhibitors; inhibition, % at 20 µM; HeLa PEG-Prom luciferase reporter, luminescence, overnight; 1,300 tested, 84% active; shares compounds with Peg3 prom inh-1;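 active means at 20 µM dose, 40% or more inhibition averaged across four replicates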
Large screens that a line does not name were inactive (follow-up assays come after a bar, where shown). This is a sample that favours compounds with a hit; in the whole collection about 2.9% have one here.

COc1ccc(-c2sc(Nc3ccccc3)n[n+]2-c2ccccc2)cc1Br	none
c1ccc(CN2CCC(Nc3ncnc4sccc34)CC2)cc1	none
O=C(COc1ccc(Cl)cc1Cl)Nc1ccccn1	TRPM1 prom inh 80.2, Peg3 prom inh-1 92.0, KKLEB cytotox -92.4, LMP1 NFkB inh 64.3 | Peg3 prom inh-2 87.3
COc1cc(OC)c(C(=O)/C=C/c2ccccc2)c(O)c1O	none
COc1ccc(N(CC(=O)NCc2cccs2)S(=O)(=O)c2ccc(F)cc2)cc1	none
CCOC(=O)CSC1=NC(=O)/C(=C/c2ccc(OC)cc2)S1	TRPM1 prom inh 82, Peg3 prom inh-1 102
O=C(O)C(Cc1ccccc1)N1C(=O)C=CC1=O (centres undefined)	none (no result: TRPM1 prom inh)
Cc1c(C)c2ccc(OCC(=O)Nc3ccccn3)c(C)c2oc1=O	TRPM1 prom inh 86.5, Peg3 prom inh-1 93.4, KKLEB cytotox -90.5, Shn3 3UTR inh 93.9 | Peg3 prom inh-2 84.4
COc1cccc(NC(=O)Nc2cccc(C(=O)O)c2)c1	TRPM1 prom inh 81.4, Peg3 prom inh-1 67.3, LMP1 NFkB inh 61.4 | Peg3 prom inh-2 55.0
O=C(Nc1cccc(C(=O)O)c1)Nc1ccc2c(c1)OCO2	TRPM1 prom inh 89.3, Peg3 prom inh-1 84.0, LMP1 NFkB inh 73.3 | Peg3 prom inh-2 73.5
O=C(CN1CCCC1)Nc1ccc(-c2nc3cc(NC(=O)CN4CCCC4)ccc3o2)cc1	Peg3 prom inh-1 71.5 | Peg3 prom inh-2 92.3
COc1ccc(N=C2S/C(=C\c3ccc(N4CCOCC4)o3)C(=O)N2CCc2c[nH]c3ccccc23)cc1	Peg3 prom inh-1 101, Shn3 3UTR inh 95
CN(C)c1ccc(NC(=S)c2ccccn2)cc1	TRPM1 prom inh 78.6, Peg3 prom inh-1 90.4, KKLEB cytotox -55.1, LMP1 NFkB inh 72.5 | Peg3 prom inh-2 66.4
CCCCCCN1C[C@H](n2cc(-c3ccc(F)cc3)nn2)[C@@H](O)C[C@@H]1c1ccc(OC)cc1	none (no result: TRPM1 prom inh)
Cc1ccc(S(=O)(=O)N2CCOCC2)cc1C(=O)NC(C)CCc1ccccc1 (centres undefined)	none
Cn1cccc1C(=O)Nc1ccc(Cl)c(S(=O)(=O)N2CCCCC2)c1	none (no result: TRPM1 prom inh)
CCOC(=O)c1c(-n2cnnn2)sc2c1CCCC2	none
Cc1ccc(C(C(=O)NCc2ccco2)N(C(=O)CNC(=O)c2cccs2)c2c(C)cccc2C)cc1 (centres undefined)	Peg3 prom inh-1 65.6 | Peg3 prom inh-2 inactive
C[C@@H]1CN([C@@H](C)CO)C(=O)c2cc(C#Cc3ccccc3)cnc2O[C@H]1CN(C)C(=O)c1ccccc1F	none (no result: TRPM1 prom inh)
COc1cccc(-c2cc3nc(NCc4ccccc4F)n(C)c(=O)c3s2)c1	none (no result: TRPM1 prom inh, LMP1 NFkB inh)
Cc1csc(=O)n1CC(=O)OCC(=O)Nc1ccc(F)c(F)c1F	none (no result: TRPM1 prom inh)
Cc1ccc(Cc2c(C(C)(C)C)nc3cc(C)c(Br)c(C)n23)cc1	none (no result: TRPM1 prom inh, LMP1 NFkB inh)
OCc1nc2ccccc2n1CCCc1ccccc1	none (no result: TRPM1 prom inh)
Cc1c(C(=O)NCCC2=CCCCC2)oc2ccc(S(=O)(=O)N3CCOCC3)cc12	Peg3 prom inh-1 66
Cc1ccc2nc(/C(C#N)=C\c3ccc([N+](=O)[O-])o3)[nH]c2c1	TRPM1 prom inh 92, Peg3 prom inh-1 105, KKLEB cytotox -68, Shn3 3UTR inh 99 | Peg3 prom inh-2 84
Cc1ccc(-c2nn3c(-c4ccco4)nnc3c3ccccc23)cc1S(=O)(=O)NCC1CCCO1 (centres undefined)	Peg3 prom inh-1 56 | Peg3 prom inh-2 inactive
CC(=O)c1sc(Nc2nc3ccc(F)cc3s2)nc1C	none
Oc1c(Br)cc(Br)c2cccnc12	Peg3 prom inh-1 50 | Peg3 prom inh-2 59
Cc1ccc(-n2[nH]c(=O)c(-c3ccccn3)c2C)cc1	TRPM1 prom inh 83, Peg3 prom inh-1 73, LMP1 NFkB inh 66 | Peg3 prom inh-2 59
CCOC(=O)c1c(C)[nH]c(C(=O)OCC(=O)Nc2sccc2C(N)=O)c1C	Peg3 prom inh-1 70 | Peg3 prom inh-2 73
COc1ccc2c(c1)C=C([C@@H]1C[C@H]3CN(c4ccccc4)C(=O)[C@]34CCCN14)CO2	Peg3 prom inh-1 71 | Peg3 prom inh-2 53
CC(=O)Nc1ccc(OCC(O)CNC2CCCC2)cc1 (centres undefined)	none

Screening data from PubChem BioAssay.
